PAX8 reporter: inhibitors of PAX8-driven TPO luciferase reporter, primary screen, RMG-I cells, single concentration; SteadyGlo, 24 h; inhibition, % at 12.6 µM; actives 1.2% (n = 360,000);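 active means mean replicate inhibition at least 60% with every replicate also reaching 60%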;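 further: luciferase light reporting Pax8 driven TPO promoter activity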
INS-1E GSIS act: GLuc luminescence reporter in INS-1E cells, primary screen for activators of glucose-dependent secretion of insulin. INS-1E GLuc reporter insulin secretion, 2-3 h. actives 0.61% (n = 370,000). AID 743287, 2014. activation, % at 16.6 µM;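 active means lowest replicate activation of at least 40%, so every replicate reaches that level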
EWS-Fli inh: EWS/Fli-driven NR0B1 reporter inhibitors, primary screen, A673 cells, NR0B1 luciferase, luminescence, MLPCN library; viability-normalised; inhibition, % at 12.6 µM; actives 0.67% (n = 350,000);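 active means mean inhibition of at least 50% after viability correction, with every replicate also passing that limit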;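 further: firefly luciferase signal divided by Alamar Blue viability fluorescence both relative to DMSO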
Env fusion inh: inhibitors of HIV-1 Env-driven cell-cell fusion, primary screen, HeLa-JRFL effector, CEM21 target cells, luciferase. actives 1.1% (n = 360,000). inhibition, % at 12.3 µM;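 active means mean replicate inhibition score of at least 50 and every replicate individually at or above 50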
miR-122 sensor: miR-122 Renilla sensor signal increase in Huh7, primary screen, miR-122 inhibitor project, cell-based, single point, plate reader. Huh7 miR-122 Renilla luciferase sensor, 48 h; neutral wells = 0, positive control = 100. activation (reporter increase), % at 12.5 µM. actives 0.3% (n = 340,000). AID 602342, 2012;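 active means mean replicate activation score at least 90 and every replicate individually at or above 90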;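 further: higher luciferase means less miR-122 activity so hits act as miR-122 inhibitors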
Statin myotox sup: suppressors of statin myotoxicity in C2C12 myotubes, primary screen, cell-based, single point, plate reader; C2C12 myotubes + simvastatin, ATP luminescence, 48 h; scaled: DMSO 0, geranylgeraniol control 100; rescue of ATP level, % at 7.49 µM; actives 0.78% (n = 330,000);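 active means mean ATP rescue above about 67%, or every replicate alone reaching that limit, limit read from the data, passing the limit was not always enough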;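 further: myotubes were challenged with 10 µM simvastatin during compound exposure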
Hits are given with their value; – = inactive; ? = inconclusive; · = not tested or not shown; [ ] = dose if it differs, or a comment. Only some compounds are listed: those with a hit (about 3.1% of all), similar ones and a draw of the others.

SMILES	PAX8 reporter	INS-1E GSIS act	EWS-Fli inh	Env fusion inh	miR-122 sensor	Statin myotox sup
O=C(NC[C@@H]1CC[C@H]2[C@H](CN2Cc2cc(-c3ccccc3)on2)O1)c1ccc2c(c1)OCO2	–	·	–	58[16.7 µM]	·	·
COc1ccc(CCNC(=O)C2CCC(CNc3c(N4CCCC4)c(=O)c3=O)CC2)cc1OC (stereo not drawn)	·	·	·	·	–	85.7
COC(=O)[C@]1(Cc2ccccc2)N[C@H](CN(C)S(=O)(=O)c2ccc(-c3ccccc3)cc2)[C@@H]2C(=O)N(Cc3ccccc3)C(=O)[C@@H]21	–	–	–	59	–	–
C[C@@H]1CCCCO[C@@H](CN(C)S(=O)(=O)c2cn(C)cn2)[C@@H](C)CN([C@H](C)CO)C(=O)c2cc(NC(=O)CCCN(C)C)ccc2O1	–	–	–	–	–	·
C[C@H](CO)N1C[C@H](C)[C@H](CN(C)S(=O)(=O)c2cn(C)cn2)Oc2cc(C3=CCCCC3)ccc2S1(=O)=O	–	–	–	·	–	–
O=C(NC1CCCCC1)C(c1ccc(F)cc1)N(Cc1ccco1)C(=O)c1csnn1 (stereo not drawn)	–	–	–	63.2	–	–
COc1ccc(-n2nc3c(N4CCC(C(=O)NCc5cccc(C)c5)CC4)nnc(C)c3c2C)cc1	102	–	·	–	·	–
C[C@H](CO)N1C[C@H](C)[C@@H](CN(C)Cc2ccc(-c3ccccc3)cc2)Oc2c(cccc2N(C)C)C1=O	–	–	·	–	–	–
NS(=O)(=O)c1ccc(Sc2ccccn2)c([N+](=O)[O-])c1	–	–	–	–	–	–
C[C@H](CO)N1C[C@H](C)[C@@H](CN(C)C(=O)c2ccc(F)cc2)Oc2ncc(-c3ccncc3)cc2C1=O	·	–	–	–	–	–
COc1ccc(NC(=O)Nc2ccc3c(c2)C(=O)N([C@H](C)CO)C[C@H](C)[C@@H](CN(C)C(=O)C2CCCCC2)OCCCC[C@H](C)O3)cc1	–	–	–	–	–	–
O=C(CCN1C(=O)/C(=C\c2ccccc2F)SC1=S)N1CCOCC1	–	41.8	–	–	–	–
N#C/C(=C/c1ccc(F)cc1)C(N)=S	–	–	–	–	·	·
C[C@@H]1CN([C@@H](C)CO)C(=O)c2cc(NC(=O)c3ccccc3)ccc2O[C@@H](C)CCCCO[C@H]1CN(C)Cc1ccc(C(F)(F)F)cc1	88.4	–	–	–	–	·
COC(=O)C1CC23C=CCN4CCC5(c6ccccc6NC15C2C)C43 (stereo not drawn)	–	–	–	–	148	–
Cc1ncccc1C(=O)N1CCCC(C(=O)c2ccc3c4c(cccc24)CC3)C1 (stereo not drawn)	–	–	–	90	·	·
O=C(Cc1ccc(Cl)cc1)OCc1nnc(-c2ccccc2)o1	–	–	–	–	–	–
O=C(C[C@H]1C[C@@H]2c3cc(NC(=O)Nc4ccccc4)ccc3O[C@@H]2[C@@H](CO)O1)NCc1cccnc1	–	–	–	–	–	–
C[C@H]1CCCCO[C@@H](CN(C)Cc2ccncc2)[C@@H](C)CN([C@@H](C)CO)C(=O)c2cc(NC(=O)Nc3ccc(C(F)(F)F)cc3)ccc2O1	81.3	–	–	–	–	·
COc1ccc(C(=O)Nc2cccnc2Cl)cc1OC	–	47	–	–	–	–
C[C@@H]1CCCCO[C@H](CN(C)C(=O)CCC(F)(F)F)[C@@H](C)CN([C@@H](C)CO)C(=O)c2cc(NC(=O)CCCN(C)C)ccc2O1	–	–	–	–	–	·
C[C@H]1CCCCO[C@H](CN(C)C(=O)Nc2cccc3ccccc23)[C@@H](C)CN([C@@H](C)CO)C(=O)c2cc(NC(=O)Nc3ccc4c(c3)OCO4)ccc2O1	–	–	–	–	–	66
CCN(CC)C(=O)c1sc(NC(=O)c2ccc3c(c2)OCO3)c(C#N)c1C	–	·	·	–	–	–
C[C@@H]1CN([C@@H](C)CO)C(=O)c2cccc(NC(=O)NC3CCCCC3)c2O[C@@H]1CN(C)Cc1ccc(Oc2ccccc2)cc1	·	–	–	–	–	·
C[C@H]1CN([C@@H](C)CO)C(=O)c2cc(NS(=O)(=O)c3ccc(F)cc3)ccc2O[C@@H]1CN(C)C	–	–	–	·	–	–
SMILES	PAX8 reporter	INS-1E GSIS act	EWS-Fli inh	Env fusion inh	miR-122 sensor	Statin myotox sup
C[C@H]1CN([C@@H](C)CO)C(=O)Cc2cc(NC(=O)Nc3cccc4ccccc34)ccc2O[C@H]1CN(C)C(=O)NC1CCCCC1	–	–	–	–	–	–
COc1ccc(S(=O)(=O)N(C)C[C@@H]2Oc3c(NS(=O)(=O)c4ccc(Cl)cc4)cccc3C(=O)N([C@@H](C)CO)C[C@@H]2C)cc1	–	–	–	–	–	–
Cc1cc(Cl)ccc1Oc1nc(-c2ccccc2)ncc1S(C)(=O)=O	·	150	·	·	–	–
COc1cc2c(cc1OC)C(Nc1ccccc1)=NC(C)(C)C2	–	57	–	–	–	·
CCOc1ccc(N2CC(C(=O)Nc3ccc(S(=O)(=O)N4CCCCC4)cc3)CC2=O)cc1 (stereo not drawn)	–	–	–	67	·	·
CC(C)CC#Cc1cnc2c(c1)C(=O)N([C@@H](C)CO)C[C@H](C)[C@H](CN(C)C(=O)c1cnccn1)O2	·	–	–	–	–	–
Oc1ccc(C[C@H]2CN([C@@H](Cc3cccc(O)c3)CN3CCC[C@@H]3CN3C(=S)NC[C@@H]3Cc3ccccc3)C(=S)N2CC2CCCCC2)cc1	75	–	–	–	–	–
Cc1c(NC(=O)C(C)OC(=O)c2c3c(nc4ccccc24)CCC3)c(=O)n(-c2ccccc2)n1C (stereo not drawn)	73	–	–	·	·	·
Cc1c(C(=O)N/N=C/c2ccc(Cl)cc2)[nH]c2ccc(Cl)cc12	–	–	59	–	·	·
C[C@@H]1CN([C@@H](C)CO)C(=O)c2cc(-c3ccc(C#N)cc3)cnc2O[C@@H]1CN(C)Cc1ccccn1	·	–	–	–	–	–
O=C(C[C@H]1C[C@@H]2c3cc(NC(=O)NC4CCCC4)ccc3O[C@@H]2[C@@H](CO)O1)NCc1cc(F)ccc1F	–	–	–	–	–	–
CC(=O)N1c2c(cc(Br)cc2S(=O)(=O)NCC2COc3ccccc3O2)CC1C (stereo not drawn)	–	–	·	–	120	–
COc1ccc(CCNC(=O)[C@@H]2c3ccccc3C(=O)N(CC34CC5CC(CC(C5)C3)C4)[C@H]2c2ccc(CO)cc2)cc1	–	·	–	–	·	·
Cc1ccc(C(=O)c2cc([N+](=O)[O-])ccc2N2CC(C)OC(C)C2)cc1 (stereo not drawn)	–	–	?	–	–	·
CCCNC(=O)N1[C@@H](C#N)[C@H](c2ccc(-c3cccnc3)cc2)[C@@H]1CO	–	–	–	–	·	–
Cc1ccc(S(=O)(=O)N[C@@H]2CC[C@H](CC(=O)NC3CCCCC3)O[C@@H]2CO)cc1	–	–	–	–	·	–
O=S(=O)(c1ccc(Cl)cc1)n1c(Cc2ccccc2)nc2ccccc21	–	–	–	–	–	–
CCN(C[C@H]1N[C@@](C)(C(=O)OC)[C@H]2C(=O)N(Cc3ccccc3)C(=O)[C@@H]12)C(=O)Nc1ccc(C)cc1	–	–	–	79	–	–
CN(C(=O)COC(=O)C1CCN(S(=O)(=O)c2ccc(Cl)cc2)CC1)C1CCS(=O)(=O)C1 (stereo not drawn)	–	–	–	–	–	–
COc1cccc2c1C(=O)c1c(O)c3c(c(O)c1C2=O)CC(O)(C(C)=O)CC3OC1CC(N(C)C)C(O)C(C)O1 (stereo not drawn)	103	–	65	58	–	·
CCn1c(CSCc2ccccc2)n[nH]c1=S	–	–	–	–	–	–
COc1ccc2nc(-c3ccc(CN4CCC(c5nc6ccccc6[nH]5)CC4)cc3)c(-c3ccccc3)nc2c1	–	–	–	–	·	·
C[C@H]1CN([C@@H](C)CO)C(=O)c2cc(C#Cc3ccc(F)cc3)cnc2O[C@@H]1CN(C)C	·	–	–	–	–	–
COc1ccc(Br)cc1C(=O)Nc1cccc2ncccc12	–	–	–	–	·	·

Screens (PubChem)
